In general, inhibition refers to the relative decrease from the control value, in per cent.

This is an account of results in PubChem BioAssay.

A number with no mark means an inactive call. For some of these results: Results with a measured potency or affinity are listed apart. Activity calls are given as the source filed them. Unless noted, no rule for the calls is given here.

The nature of assay [1]: antimalarial activity against Dd2 strain (AID 2302;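 active = growth inhibition above 50% at the single 2 µM test dose, taken to imply half-maximal potency below 2 µM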;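 also: 0% = DMSO untreated growth and 100% = chloroquine plus artemisinin killed control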). The following applies: P. falciparum Dd2 in RBCs, LDH growth readout, 72 h; at 2 µM; active compounds read high.
Assay [2] is described as follows: HepG2 cytotoxicity, primary screen, cytotoxicity control for P. falciparum antimalarial project, cell-based, ATP luminescence (AID 2303;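 active = inhibition above 50%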;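 also: 0% = DMSO wells and 100% = digitonin-killed cells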). Particulars: HepG2 viability, 24-48 h, at 10 µM, active compounds read high.
The target of assay [3] is L-lactate dehydrogenase (Plasmodium falciparum (isolate CDC / Honduras)) (UniProt Q27743). Nature of the assay: PfLDH activity inhibition – cell lysate, 3D7 strain, counter-screen for P. falciparum growth inhibition project (AID 2304).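 Also: 0% = vehicle and 100% = reference inhibitor.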 The following applies: P. falciparum 3D7 crude extract, LDH APAD/NBT absorbance; at 2 µM; active compounds read high. A general note: Counterscreens check selectivity or assay interference.
Chain of L-lactate dehydrogenase (Plasmodium falciparum (isolate CDC / Honduras)) (Q27743 whole entry, looked up): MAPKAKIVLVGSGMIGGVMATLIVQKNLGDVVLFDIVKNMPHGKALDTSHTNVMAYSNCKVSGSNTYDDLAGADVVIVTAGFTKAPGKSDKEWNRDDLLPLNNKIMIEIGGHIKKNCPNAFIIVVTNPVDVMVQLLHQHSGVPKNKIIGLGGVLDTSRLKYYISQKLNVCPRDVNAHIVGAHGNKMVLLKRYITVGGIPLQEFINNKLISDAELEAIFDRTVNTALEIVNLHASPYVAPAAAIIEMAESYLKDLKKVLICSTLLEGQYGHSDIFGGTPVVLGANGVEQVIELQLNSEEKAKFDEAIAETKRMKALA

Assay [4] in a line: inhibition of 3D7 malaria parasite growth – strain 3D7 (AID 2306).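 Also: 0% = DMSO wells and 100% = chloroquine plus artemisinin control wells.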 Particulars: P. falciparum 3D7 erythrocytic growth, LDH absorbance, 72 h; at 2 µM; active compounds read high.
The target in assay [5] is Calcium-dependent protein kinase 1 (Plasmodium falciparum (isolate 3D7)) (UniProt P62344). The assay can be described thus: PfCDPK1 kinase inhibitors, biochemical, TCAMS library (AID 1159585; cut-off not given, nearly all actives have IC50 up to about 0.98 µM;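 also: inhibitors leave more ATP so luminescence rises with inhibition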). Particulars: recombinant PfCDPK1, Kinase-Glo ATP depletion luminescence. For orientation: Kinase-Glo reads ATP consumption through a luciferase reaction.
Chain of Calcium-dependent protein kinase 1 (Plasmodium falciparum (isolate 3D7)) (P62344 whole entry, looked up): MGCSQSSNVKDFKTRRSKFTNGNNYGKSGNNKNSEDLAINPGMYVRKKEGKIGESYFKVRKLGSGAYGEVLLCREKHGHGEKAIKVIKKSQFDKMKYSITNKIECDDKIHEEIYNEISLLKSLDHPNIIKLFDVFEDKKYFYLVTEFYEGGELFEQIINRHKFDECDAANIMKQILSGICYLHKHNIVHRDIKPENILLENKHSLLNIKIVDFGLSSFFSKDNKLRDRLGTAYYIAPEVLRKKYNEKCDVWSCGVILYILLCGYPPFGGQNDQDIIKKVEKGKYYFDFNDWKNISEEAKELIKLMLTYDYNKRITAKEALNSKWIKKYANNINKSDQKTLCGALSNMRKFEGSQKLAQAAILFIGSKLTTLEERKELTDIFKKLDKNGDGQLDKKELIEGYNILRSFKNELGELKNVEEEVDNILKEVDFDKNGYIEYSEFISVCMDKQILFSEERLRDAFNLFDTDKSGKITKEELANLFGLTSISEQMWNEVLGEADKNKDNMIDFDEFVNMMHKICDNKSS
The target in assay [6] is Plasmodium falciparum protein kinase 6 (PK6, PF3D7_1337100) (UniProt Q8IDW1). Nature of the assay: PfPK6 kinase inhibitors, biochemical, TCAMS library (AID 1159586). Particulars: recombinant PfPK6, Kinase-Glo ATP depletion luminescence.
Chain of Plasmodium falciparum protein kinase 6 (PK6, PF3D7_1337100) (Q8IDW1 1-305): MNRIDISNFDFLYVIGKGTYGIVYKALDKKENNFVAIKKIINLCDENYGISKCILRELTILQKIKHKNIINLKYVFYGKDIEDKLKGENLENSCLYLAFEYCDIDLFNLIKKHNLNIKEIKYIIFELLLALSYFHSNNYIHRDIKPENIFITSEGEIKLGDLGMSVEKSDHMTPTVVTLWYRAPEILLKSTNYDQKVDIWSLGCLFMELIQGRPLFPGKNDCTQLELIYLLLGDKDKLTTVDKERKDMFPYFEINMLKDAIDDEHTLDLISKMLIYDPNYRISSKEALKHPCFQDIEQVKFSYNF
In assay [7] the target is Protein kinase 7 (PK7), Plasmodium falciparum 3D7 (PF3D7_0213400) (UniProt Q7YTF7). The assay can be described thus: inhibition of Plasmodium PK7 catalytic activity – biochemical, TCAMS antimalarial set, Kinase-Glo luminescence (AID 1159587). Particulars: recombinant PfPK7, Kinase-Glo ATP depletion luminescence.
Chain of Protein kinase 7 (PK7), Plasmodium falciparum 3D7 (PF3D7_0213400) (Q7YTF7 1-343): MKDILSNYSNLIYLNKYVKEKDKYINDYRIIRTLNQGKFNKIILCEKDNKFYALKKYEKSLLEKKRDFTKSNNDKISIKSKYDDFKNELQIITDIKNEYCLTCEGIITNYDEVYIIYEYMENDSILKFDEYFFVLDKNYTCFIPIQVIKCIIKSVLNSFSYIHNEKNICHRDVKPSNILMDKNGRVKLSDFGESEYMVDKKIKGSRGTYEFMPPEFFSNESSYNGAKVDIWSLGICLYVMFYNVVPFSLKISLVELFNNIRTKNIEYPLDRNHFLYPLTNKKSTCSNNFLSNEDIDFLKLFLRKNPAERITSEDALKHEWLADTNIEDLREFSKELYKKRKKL
Assay [8] deals with Calcium-dependent protein kinase 4 (Plasmodium falciparum (isolate 3D7)) (UniProt Q8IBS5). The assay can be described thus: PfCDPK4 kinase inhibitors, biochemical, TCAMS library (AID 1159588; cut-off not given, nearly all actives have IC50 up to about 0.91 µM). The following applies: recombinant PfCDPK4, Kinase-Glo ATP depletion luminescence.
Chain of Calcium-dependent protein kinase 4 (Plasmodium falciparum (isolate 3D7)) (Q8IBS5 whole entry, looked up): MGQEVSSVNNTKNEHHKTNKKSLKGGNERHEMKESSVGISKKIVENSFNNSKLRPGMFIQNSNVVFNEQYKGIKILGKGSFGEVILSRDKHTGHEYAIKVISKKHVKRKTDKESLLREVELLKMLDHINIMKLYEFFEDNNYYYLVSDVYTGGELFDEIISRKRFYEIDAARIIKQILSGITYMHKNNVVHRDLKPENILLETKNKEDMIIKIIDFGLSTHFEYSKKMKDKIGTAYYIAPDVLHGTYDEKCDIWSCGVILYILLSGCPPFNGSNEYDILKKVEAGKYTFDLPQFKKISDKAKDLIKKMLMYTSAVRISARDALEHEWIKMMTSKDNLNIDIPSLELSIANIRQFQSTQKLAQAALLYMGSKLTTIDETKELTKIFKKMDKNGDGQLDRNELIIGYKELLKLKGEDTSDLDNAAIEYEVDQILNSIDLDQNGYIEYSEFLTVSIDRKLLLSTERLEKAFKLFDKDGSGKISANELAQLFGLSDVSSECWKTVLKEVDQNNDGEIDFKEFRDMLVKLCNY

As for `Cc1cccc(CNc2nc(C)cc(N[C@@H](Cc3ccccc3)C(=O)NCCc3ccccc3)n2)c1`, the growth inhibition is 85% (active) in assay [1] and 99% (active) in assay [4]. In addition, the inhibition in assay [2] is 24%; in assay [3], 2%. Besides, the outcome in assay [5], in assay [6], in assay [7] and in assay [8] was inactive.

Regarding `CCNc1cc(C)nc(Nc2ccc(NC(=O)c3ccco3)cc2)n1`, the growth inhibition is 32% in assay [1] and 95% (active) in assay [4]. Also, the results for the inhibition in assay [2] and in assay [3] were 24% and -2%, respectively. Also, the outcome in assay [5], in assay [6], in assay [7] and in assay [8] was inactive.

Turning to `S=C(NCCCCCN1CCC(c2c[nH]c3ccccc23)CC1)Nc1ccc(Cl)c(Cl)c1`, the growth inhibition in assay [1] is 31%; in assay [4], 101% (active). The inhibition in assay [2] was 89% (active); in assay [3], -3%. Also, the result in assay [5], in assay [6], in assay [7] and in assay [8] was inactive.

In the case of `Cc1ccc2nc(-c3ccc(C=CC(=O)NCc4ccc(Cl)c(Cl)c4)cc3)[nH]c2c1`, the growth inhibition in assay [1] is 18%; in assay [4] it was 96% (active). The inhibition in assay [2] is 5%; in assay [3], -5%. The result in assay [5], in assay [6], in assay [7] and in assay [8] was inactive.

As to `O=C(NCC1CCC(C(=O)NCc2cccc3ccccc23)CC1)c1ccc(O)c(-c2ccc(Cl)c(Cl)c2)c1` (stereo not given), the figures for the growth inhibition in assay [1] and in assay [4] were 92% (active) and 100% (active), respectively. Moreover, the inhibition is 0% in assay [2] and -6% in assay [3]. Further, the result in assay [5], in assay [6], in assay [7] and in assay [8] was inactive.

Consider `CC1CN(c2ccc(C(=O)NCC3CC3)cc2NC(=O)OCc2ccccc2)CC(C)O1` (stereo not given), for which the growth inhibition was 76% (active) in assay [1] and 91% (active) in assay [4]. Besides, the inhibition in assay [2] is -5%; in assay [3], -2%. For the same compound, the outcome in assay [5], in assay [6], in assay [7] and in assay [8] was inactive.

Take `FC(F)(F)c1ccc(CSc2ccc3nnc(-c4ccccn4)n3n2)cc1`: the growth inhibition was 54% (active) in assay [1] and 95% (active) in assay [4]. In addition, the inhibition in assay [2] was -2%; in assay [3], -1%. For the same compound, the outcome in assay [5], in assay [6], in assay [7] and in assay [8] was inactive.

Consider `CNC(=O)c1cnc(Nc2ccc(OCC(O)CN(C)C)cc2)nc1Nc1cccc(Br)c1` (stereo not given), for which the growth inhibition in assay [1] is 100% (active); in assay [4], 102% (active). Also, the values for the inhibition in assay [2] and in assay [3] were 68% (active) and -5%, respectively. Moreover, the result in assay [5], in assay [6], in assay [7] and in assay [8] was inactive.

Take `CS(=O)(=O)N1CC2(CCN(CCC(NC(=O)NCc3ccc(Cl)c(Cl)c3)c3ccc(Cl)c(Cl)c3)CC2)c2ccccc21` (stereo not given): the growth inhibition in assay [1] was 59% (active); in assay [4], 89% (active). For the same compound, the inhibition in assay [2] was 19%; in assay [3], -8%. Besides, the outcome in assay [5], in assay [6], in assay [7] and in assay [8] was inactive.

On to `O=C(NCCCN1CCC(N2CCCCC2)CC1)c1ccc(N2CCOc3ccccc32)s1`, for which the growth inhibition is 12% in assay [1] and 101% (active) in assay [4]. The inhibition was 37% in assay [2] and 4% in assay [3]. In addition, the result in assay [5], in assay [6], in assay [7] and in assay [8] was inactive.

Consider `O=C(Nc1ccc(Oc2ccccc2)cc1)N(Cc1ccc(-c2cccc(CN3CCNCC3)c2)cc1)C1CCN(Cc2ccccc2)CC1`, for which the growth inhibition is 53% (active) in assay [1] and 93% (active) in assay [4]. Besides, the inhibition was 10% in assay [2] and -1% in assay [3]. Further, the result in assay [5], in assay [6], in assay [7] and in assay [8] was inactive.

Consider `Clc1ccc(OCCC2CCN(CCCCCCCN3CCC(CCOc4ccc(Cl)c(Cl)c4)CC3)CC2)cc1Cl`, for which the results for the growth inhibition in assay [1] and in assay [4] were 82% (active) and 99% (active), respectively. Besides, the results for the inhibition in assay [2] and in assay [3] were 100% (active) and -5%, respectively. Moreover, the outcome in assay [5], in assay [6], in assay [7] and in assay [8] was inactive.

Turning to `Cc1ccc(C2(C)CN(CCCOc3cccc(-c4ccc(C(=O)NC(C)C)cc4)c3)CCO2)cc1` (stereo not given), the results for the growth inhibition in assay [1] and in assay [4] were 89% (active) and 93% (active), respectively. In addition, the inhibition was 15% in assay [2] and 0% in assay [3]. The outcome in assay [5], in assay [6], in assay [7] and in assay [8] was inactive.

For `CC1(C)N=C(N)N=C(N)N1OCc1cccc(Cl)c1Cl`, the growth inhibition was 75% (active) in assay [1] and 92% (active) in assay [4]. The inhibition in assay [2] is 68% (active); in assay [3], -1%. Moreover, the outcome in assay [5], in assay [6], in assay [7] and in assay [8] was inactive.

`CCCc1ccc(C(=O)N2[C@@H](c3nccs3)[C@@H](C(N)=O)C[C@@]2(CC(C)C)C(=O)O)cc1`: the growth inhibition was 80% (active) in assay [1] and 94% (active) in assay [4]. Also, the inhibition in assay [2] was 16%; in assay [3], 1%. In addition, the outcome in assay [5], in assay [6], in assay [7] and in assay [8] was inactive.

For the compound `O=C(/C=C/c1ccc(Cl)c(Cl)c1)NCCCCCN1CCC(NC(=O)c2ccc([N+](=O)[O-])cc2)CC1`, the results for the growth inhibition in assay [1] and in assay [4] were 6% and 100% (active), respectively. Also, the inhibition is 36% in assay [2] and -2% in assay [3]. Also, the outcome in assay [5], in assay [6], in assay [7] and in assay [8] was inactive.

With `NC(N)=NN=Cc1ccccc1OCc1ccccc1Cl`, the growth inhibition in assay [1] was 30%; in assay [4], 101% (active). Further, the inhibition was 14% in assay [2] and 5% in assay [3]. In addition, the result in assay [5], in assay [6], in assay [7] and in assay [8] was inactive.

Turning to `CCN(CC)CCOc1ccc(C(O)(C#CC(O)(c2ccc(Br)cc2)c2ccc(OCCN(CC)CC)cc2)c2ccc(Br)cc2)cc1` (stereo not given), the growth inhibition in assay [1] and in assay [4] was 99% (active) throughout. Besides, the inhibition was 99% (active) in assay [2] and 7% in assay [3]. In addition, the result in assay [5], in assay [6], in assay [7] and in assay [8] was inactive.

Turning to `CC[C@H]1CN(Cc2ccco2)CC[C@H]1CCCc1ccnc2ccc(O)cc12`, the figures for the growth inhibition in assay [1] and in assay [4] were 14% and 93% (active), respectively. The inhibition in assay [2] was 31%; in assay [3], -1%. The outcome in assay [5], in assay [6], in assay [7] and in assay [8] was inactive.

`O=C(CC(=O)C(F)(F)F)c1ccccc1[N+](=O)[O-]`: the growth inhibition is 95% (active) in assay [1] and 97% (active) in assay [4]. The inhibition was 65% (active) in assay [2] and -6% in assay [3]. The outcome in assay [5], in assay [6], in assay [7] and in assay [8] was inactive.
